# Assay results taken from PubChem BioAssay (NCATS).
# Values joined by “and” are separate entries in the source; they are usually repeats but may differ in a detail not shown here. Equal values may be shown once. Results filed as inconclusive are left out. Entries that show only a call come without a potency. Unmarked numbers belong to inactive results. Active and inactive are the calls of the source. Calls come from the whole dose curve; as a rule, active = well fitted curve in the direction sought with a large enough effect; inconclusive = small, poorly fitted or top-dose-only effect, or another doubt; inactive = no such curve, though single readings can be large; an effect the other way counts as inactive or inconclusive.
# Key:
# [1] = target: Cellular tumor antigen p53 (Homo sapiens) (UniProt P04637); assay: Primary qHTS for small molecule compounds that upregulate eGFP-tagged delta133p53alpha (in N-terminal) cells. (AID 2060322); conditions: NCI-H358 eGFP-delta133p53alpha fluorescence, 24 h; activation: active compounds read high; note: nearly all actives have a fitted effect of over 75% in size; note: potency is the fitted concentration of half-maximal effect;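 for activation: cells pre-induced with doxycycline then dosed without doxycycline; series mostly up to about 56 µM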
# Chain of Cellular tumor antigen p53 (Homo sapiens) (P04637 whole entry, looked up): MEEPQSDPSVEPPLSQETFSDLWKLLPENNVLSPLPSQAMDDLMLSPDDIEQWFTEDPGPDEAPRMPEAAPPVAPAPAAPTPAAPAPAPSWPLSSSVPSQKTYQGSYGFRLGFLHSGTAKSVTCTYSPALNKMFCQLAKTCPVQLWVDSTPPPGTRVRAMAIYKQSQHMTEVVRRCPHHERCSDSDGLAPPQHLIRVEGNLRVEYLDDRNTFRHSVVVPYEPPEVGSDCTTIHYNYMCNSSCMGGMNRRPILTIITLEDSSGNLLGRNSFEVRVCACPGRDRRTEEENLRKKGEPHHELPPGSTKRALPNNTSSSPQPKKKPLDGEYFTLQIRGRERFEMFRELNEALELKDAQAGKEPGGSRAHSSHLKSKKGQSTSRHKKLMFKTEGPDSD
# How it was run: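 NCI-H358 cells pre-induced 24 h with 10 ng/ml doxycycline for eGFP-delta133p53alpha, plated dox-free and exposed 24 h at 37C to titrated compounds. Fixed, Hoechst-stained; gated GFP peak intensity by laser scanning cytometry, normalized to DMSO (0%) and 57.5 uM 5-azacytidine (100%).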
# [2] = target: Aldehyde dehydrogenase, mitochondrial (Homo sapiens) (UniProt P05091); assay: qHTS for Inhibitors of the Aldehyde Dehydrogenase Family (ALDH2) Primary screen (AID 2061308); note: nearly all actives have a fitted effect of over 55% in size
SMILES,activation [1],Potency [2],Potency [1]
COc1cc(C2Oc3c(OC)cc(/C=C/C(=O)OC[C@H]4O[C@@H](OC(C)(C)C(=O)O)[C@H](O)[C@@H](O)[C@@H]4O)cc3C2CO)ccc1O (stereo partly drawn),-9.16%,inactive,
C/C=C1/[C@H](O[C@@H]2O[C@H](CO)[C@@H](O)[C@H](O)[C@H]2O)OC=C(C(=O)OC)[C@H]1CC(=O)OCCc1ccc(OC(=O)C[C@@H]2C(C(=O)OC)=CO[C@@H](O[C@@H]3O[C@H](CO)[C@@H](O)[C@H](O)[C@H]3O)/C2=C/C)cc1,-7.14%,inactive,
CC1CCC2C(C(=O)O)=CC3(O)CC(C)(C)CC123 (stereo not drawn),-22.3%,inactive,
COc1ccc(C2COc3cc(O)ccc3C2)c(O)c1OC (stereo not drawn),-2.29%,inactive,
C[C@@H]1O[C@@H](O[C@H]2[C@H](OC(C#N)c3ccc(O)cc3)O[C@H](CO)[C@@H](O)[C@@H]2O)[C@H](O)[C@H](O)[C@H]1O (stereo partly drawn),-19.8%,inactive,
CC(O)/C=C/C1(O)C2(C)COC1(C)CC(O)C2 (stereo not drawn),9.82%,inactive,
O=C(NO)c1ccc(CC(=O)N(CCO)c2ccccc2)cc1,-8.59% and 7.82%,inactive,
OCCc1ccc(O[C@@H]2O[C@H](CO)[C@@H](O)[C@H](O)[C@H]2O)c(O)c1,8.93%,inactive,
OC[C@H]1O[C@@H](OCc2ccccc2)[C@H](O)[C@@H](O)[C@@H]1O,-9.16%,inactive,
CC1CC=C2C1CC1(O)C(=O)CC2(C)C1(C)CO (stereo not drawn),3.82%,inactive,
C=C1C(O)CC2C(C(=O)O)=COC(OC3OC(CO)C(O)C(O)C3OC(=O)/C=C\c3ccc(O)cc3)C12 (stereo not drawn),-22.9%,inactive,
COc1c2cc(c(O[C@@H]3O[C@H](CO)[C@@H](O)[C@H](O)[C@H]3O)c1OC)CCCCC(O)CCc1ccc(O)c-2c1 (stereo partly drawn),8.93%,inactive,
COc1cc([C@H]2OC[C@]3(OC(C)=O)[C@@H](c4ccc(O[C@@H]5O[C@H](CO)[C@@H](O)[C@H](O)[C@H]5O)c(OC)c4)OC[C@H]23)ccc1O,-3.82%,inactive,
C=C1CCC2[C@](C)(CO)CCC[C@@]2(C)[C@@H]1CCC1=CCOC1=O (stereo partly drawn),-7.14%,inactive,
CC1(O)CCC2C(C(=O)O)=COC(OC3OC(CO)C(O)C(O)C3OC(=O)/C=C/c3ccc(O)cc3)C21 (stereo not drawn),-16%,inactive,
CC1(C)CCC[C@@]2(C)[C@H]1[C@H](O)C=C1COC(=O)[C@@]12O,-4.58%,inactive,
C[C@@H]1O[C@@H](O[C@H]2[C@@H]3C=CO[C@@H](O[C@@H]4O[C@H](CO)[C@@H](O)[C@H](O)[C@H]4O)[C@@H]3[C@@]3(CO)O[C@@H]23)[C@H](O)[C@H](OC(=O)/C=C/c2ccc(O)c(O)c2)[C@H]1O,2.29%,inactive,
COc1cc(/C=C/C(=O)OC(C)(C)C(OC2OC(CO)C(O)C(O)C2O)C(=O)OCc2ccc(OC3OC(CO)C(O)C(O)C3O)cc2)ccc1O (stereo not drawn),13.7%,inactive,
C=C1CC[C@H]2[C@@](C)(CCC(O)[C@@]2(C)CO)[C@@H]1CCC1=CCOC1=O (stereo partly drawn),-11.5%,inactive,
NC(=O)c1ccc(OCC2NC(=O)C3CCCN3C2=O)cc1 (stereo not drawn),-12.2%,inactive,
Cc1cc(N(C)C)ccc1-c1nc2ccc(-c3nc4ccc(N5CCN(C)CC5)cc4[nH]3)cc2[nH]1,,inactive,30.1 µM (active)
C[C@@H]1O[C@@H](O[C@H]2[C@@H]3C=CO[C@@H](O[C@@H]4O[C@H](CO)[C@@H](O)[C@H](O)[C@H]4O)[C@@H]3[C@@]3(CO)O[C@@H]23)[C@H](OC(=O)/C=C/c2ccc(O)c(O)c2)[C@H](O)[C@H]1O,-5.34%,inactive,
CC1(C)C=Cc2c(ccc3c2[N+]([O-])=C2C3(O)CC34NC(=O)C5(CCCN5C3=O)CC4C2(C)C)O1 (stereo not drawn),6.25%,inactive,
COC(=O)C1=CO[C@@H](O[C@@H]2O[C@H](CO[C@@H]3O[C@H](COC(=O)/C=C/c4ccc(O)cc4)[C@@H](O)[C@H](O)[C@H]3O)[C@@H](O)[C@H](O)[C@H]2O)[C@@H]2C(CO)=CC[C@H]12,-3.05%,inactive,
